The full data set covers some 8,800 targets. This sample favours those with a hit. About 0.5% of all pairs of compound and target were hits.
Assays:
Test in all cases: log2 fold change, soluble protein after heating vs DMSO (PISA); higher = thermal stabilisation; K562 lysate, 10 uM; active = over 0.2 and 3.5 SD of the protein, either way, in both replicates (recomputed)
ibrutinib = compound: C=CC(=O)N1CCC[C@@H](n2nc(-c3ccc(Oc4ccccc4)cc3)c3c(N)ncnc32)C1 [ibrutinib]
In short: (§1)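 Values give the log-two fold change in thermal stability against solvent controls, from duplicates. Crude K562 extract at 1 mg/mL protein, made by dounce homogenisation in PBS pH 7.4 with 1 mM MgCl2, was treated with 10 μM compound for 30 min. After 3 min heating across 48°C-58°C, aliquots were pooled, adjusted to 0.5% NP-40 at 4°C and centrifuged at 21,000xg for 90 min. The supernatant was measured by TMTpro 16plex LC-MS/MS with channel sums equalised.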

[1] = compound: CC(=O)c1cnc2ccc(-c3cc(Cl)c(O)c(Cl)c3)nc2c1N[C@H]1CC[C@H](CN(C)C)CC1
In short: as §1

ralimetinib = compound: CC(C)(C)Cn1c(N)nc2ccc(-c3[nH]c(C(C)(C)C)nc3-c3ccc(F)cc3)nc21 [ralimetinib]
In short: as §1

[2] = compound: CC(C)(O)CC(=O)NCCn1ccc2ncnc(Nc3ccc(Oc4cccc(C(F)(F)F)c4)c(Cl)c3)c21
In short: as §1

[3] = compound: CC(C)C1=C2N=C(C=C(N2N=C1)NCC3=CC=CC=C3)NCCCCCCN
In short: as §1

[4] = compound: CC1=C(C(CC(=O)N1)C2=CC=C(C=C2)C(F)(F)F)C(=O)NC3=C(C=C4C(=C3)C=NN4)F
In short: as §1

[5] = compound: CC1=C(C2=C(C=C1)C(=O)C3=CC=CC=C3N2CCCN)C
In short: as §1

[6] = compound: CC1=C(C=C(C=C1)NC(=O)C2=CC(=CC=C2)C(C)(C)C#N)NC3=CC4=C(C=C3)N=CN(C4=O)C
In short: as §1

[7] = compound: CC1=C(C=C(C=C1)NC(=O)C2=CC(=CC=C2)N(C)C)NC(=O)C3=CC=C(C=C3)O
In short: as §1

[8] = compound: CC1=CC=C(C=C1)SC2=C3C=C(SC3=CN=C2)C(=O)N
In short: as §1

Measured: log2 fold change

NARF (UniProt Q9UHQ1)
inactive: ibrutinib 0.004 | [1] 0.044 | ralimetinib -0.007 | [2] -0.013 | [3] -0.013 | [4] -0.007 | [5] -0.011 | [6] -0.013 | [7] -0.008 | [8] -0.113

MYCBP2 (UniProt O75592)
inactive: ibrutinib 0.014 | [1] -0.027 | ralimetinib 0.033 | [2] -0.085 | [3] 0.014 | [4] 0.016 | [5] -0.028 | [6] 0.028 | [7] 0.036 | [8] -0.033

NQO1 (UniProt P15559)
inactive: ibrutinib 0.009 | [1] -0.003 | ralimetinib 0.033 | [2] 0.081 | [3] -0.009 | [4] 0.001 | [5] 0.159 | [6] 0.038 | [7] -0.025 | [8] 0.067

NLRP2 (UniProt Q9NX02)
inactive: ibrutinib -0.007 | [1] -0.007 | ralimetinib 0.036 | [2] 0.021 | [3] -0.008 | [4] 0.007 | [5] 0.009 | [6] 0.003 | [7] 0.021 | [8] 0.021

NOC2L (UniProt Q9Y3T9)
inactive: ibrutinib -0.047 | [1] 0.015 | ralimetinib 0.047 | [2] -0.005 | [3] 0.026 | [4] 0.014 | [5] -0.074 | [6] -0.02 | [7] 0.021 | [8] 0.014

NUP98 (UniProt P52948)
inactive: ibrutinib -0.01 | [1] 0.047 | ralimetinib 0.047 | [2] 0.022 | [3] -0.037 | [4] 0.034 | [5] 0.029 | [6] -0.022 | [7] 0.008 | [8] -0.017

MRPL58 (UniProt Q14197)
inactive: ibrutinib 0.025 | [1] 0.032 | ralimetinib -0.022 | [2] 0.006 | [3] -0.013 | [4] 0.089 | [5] -0.034 | [6] -0.035 | [7] 0.032 | [8] 0.053

NUP205 (UniProt Q92621)
UniProt Q92621, sequence (Q92621 whole entry, looked up): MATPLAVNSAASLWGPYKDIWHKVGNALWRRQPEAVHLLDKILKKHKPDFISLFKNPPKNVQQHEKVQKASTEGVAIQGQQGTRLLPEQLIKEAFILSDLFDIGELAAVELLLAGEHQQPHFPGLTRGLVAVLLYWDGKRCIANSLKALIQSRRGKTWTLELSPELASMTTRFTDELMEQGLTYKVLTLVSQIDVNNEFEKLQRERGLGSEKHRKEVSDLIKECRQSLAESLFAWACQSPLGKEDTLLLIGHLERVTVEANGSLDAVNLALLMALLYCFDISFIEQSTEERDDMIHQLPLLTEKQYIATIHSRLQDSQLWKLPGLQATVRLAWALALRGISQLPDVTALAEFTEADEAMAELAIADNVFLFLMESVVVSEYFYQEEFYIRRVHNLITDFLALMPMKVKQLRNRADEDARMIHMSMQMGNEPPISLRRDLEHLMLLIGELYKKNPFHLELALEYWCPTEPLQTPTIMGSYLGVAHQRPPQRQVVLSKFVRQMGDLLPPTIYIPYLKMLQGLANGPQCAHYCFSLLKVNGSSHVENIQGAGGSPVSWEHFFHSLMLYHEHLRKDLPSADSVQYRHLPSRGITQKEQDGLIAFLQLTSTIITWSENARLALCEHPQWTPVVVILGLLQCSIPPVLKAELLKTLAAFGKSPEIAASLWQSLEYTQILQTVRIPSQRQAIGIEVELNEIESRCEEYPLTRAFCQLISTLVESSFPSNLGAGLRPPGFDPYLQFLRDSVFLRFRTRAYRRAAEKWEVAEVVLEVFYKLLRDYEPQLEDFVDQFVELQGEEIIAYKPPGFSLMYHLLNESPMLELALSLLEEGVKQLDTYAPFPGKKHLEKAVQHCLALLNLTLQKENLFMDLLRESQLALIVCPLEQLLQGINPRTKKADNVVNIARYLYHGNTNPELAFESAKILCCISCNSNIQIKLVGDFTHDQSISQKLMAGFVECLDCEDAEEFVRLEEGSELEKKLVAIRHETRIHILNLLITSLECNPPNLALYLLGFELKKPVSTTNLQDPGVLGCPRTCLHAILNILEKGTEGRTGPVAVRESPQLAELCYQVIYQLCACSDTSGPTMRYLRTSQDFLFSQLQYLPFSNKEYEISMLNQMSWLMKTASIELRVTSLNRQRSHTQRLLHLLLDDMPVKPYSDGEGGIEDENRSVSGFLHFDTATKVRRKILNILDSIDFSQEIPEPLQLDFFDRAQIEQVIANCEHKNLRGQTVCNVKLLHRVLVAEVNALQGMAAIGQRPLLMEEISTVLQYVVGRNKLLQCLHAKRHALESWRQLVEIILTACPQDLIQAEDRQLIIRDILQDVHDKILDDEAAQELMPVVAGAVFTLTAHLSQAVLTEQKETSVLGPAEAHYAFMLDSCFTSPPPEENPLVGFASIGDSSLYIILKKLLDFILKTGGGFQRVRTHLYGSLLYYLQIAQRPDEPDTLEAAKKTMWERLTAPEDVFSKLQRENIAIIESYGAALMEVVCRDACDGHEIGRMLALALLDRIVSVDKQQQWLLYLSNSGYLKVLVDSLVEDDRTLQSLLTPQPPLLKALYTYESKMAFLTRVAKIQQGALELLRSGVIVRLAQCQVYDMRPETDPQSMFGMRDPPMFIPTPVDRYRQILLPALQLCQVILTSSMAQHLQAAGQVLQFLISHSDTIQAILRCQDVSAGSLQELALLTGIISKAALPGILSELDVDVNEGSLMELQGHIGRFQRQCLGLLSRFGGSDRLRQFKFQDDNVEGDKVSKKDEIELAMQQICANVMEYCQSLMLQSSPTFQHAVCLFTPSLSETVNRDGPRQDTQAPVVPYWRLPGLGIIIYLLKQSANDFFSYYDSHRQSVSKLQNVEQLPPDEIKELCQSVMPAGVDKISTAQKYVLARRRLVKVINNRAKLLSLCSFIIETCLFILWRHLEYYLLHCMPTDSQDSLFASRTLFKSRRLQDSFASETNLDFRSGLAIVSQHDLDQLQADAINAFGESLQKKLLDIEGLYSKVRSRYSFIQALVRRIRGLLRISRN
inactive: ibrutinib 0.015 | [1] 0.026 | ralimetinib 0.026 | [2] -0.006 | [3] -0.036 | [4] 0.003 | [5] 0.022 | [6] 0.026 | [7] 0.017 | [8] 0.008

NFATC2IP (UniProt Q8NCF5)
UniProt Q8NCF5, sequence (Q8NCF5 whole entry, looked up): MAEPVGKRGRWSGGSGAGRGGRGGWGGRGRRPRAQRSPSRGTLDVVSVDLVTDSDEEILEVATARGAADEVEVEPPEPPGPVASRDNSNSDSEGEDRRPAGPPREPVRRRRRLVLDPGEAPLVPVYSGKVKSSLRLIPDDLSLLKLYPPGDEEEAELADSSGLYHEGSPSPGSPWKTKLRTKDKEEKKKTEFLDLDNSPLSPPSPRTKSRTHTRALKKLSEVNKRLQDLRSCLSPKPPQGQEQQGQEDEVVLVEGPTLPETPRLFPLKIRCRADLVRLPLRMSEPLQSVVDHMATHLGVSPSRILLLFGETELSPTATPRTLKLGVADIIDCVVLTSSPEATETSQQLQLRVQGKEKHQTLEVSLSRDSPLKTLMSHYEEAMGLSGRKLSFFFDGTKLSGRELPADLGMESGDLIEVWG
inactive: ibrutinib 0.015 | [1] -0.037 | ralimetinib 0 | [2] -0.052 | [3] 0.01 | [4] -0.021 | [5] -0.019 | [6] -0.047 | [7] 0.013 | [8] 0.011

NMRAL1 (UniProt Q9HBL8)
UniProt Q9HBL8, sequence (Q9HBL8 whole entry, looked up): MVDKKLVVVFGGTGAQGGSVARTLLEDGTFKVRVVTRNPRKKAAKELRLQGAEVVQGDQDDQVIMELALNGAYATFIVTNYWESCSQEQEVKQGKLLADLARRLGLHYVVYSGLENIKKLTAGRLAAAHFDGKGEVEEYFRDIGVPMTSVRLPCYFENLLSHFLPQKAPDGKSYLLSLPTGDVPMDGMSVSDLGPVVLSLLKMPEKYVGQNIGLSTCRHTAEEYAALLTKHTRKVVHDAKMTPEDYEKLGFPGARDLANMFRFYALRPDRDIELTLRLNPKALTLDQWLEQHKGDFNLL
inactive: ibrutinib 0.122 | [1] 0.021 | ralimetinib 0.06 | [2] 0.012 | [3] -0.03 | [4] 0.047 | [5] -0.048 | [6] -0.01 | [7] -0.016 | [8] 0

NAA30 (UniProt Q147X3)
UniProt Q147X3, sequence (Q147X3 whole entry, looked up): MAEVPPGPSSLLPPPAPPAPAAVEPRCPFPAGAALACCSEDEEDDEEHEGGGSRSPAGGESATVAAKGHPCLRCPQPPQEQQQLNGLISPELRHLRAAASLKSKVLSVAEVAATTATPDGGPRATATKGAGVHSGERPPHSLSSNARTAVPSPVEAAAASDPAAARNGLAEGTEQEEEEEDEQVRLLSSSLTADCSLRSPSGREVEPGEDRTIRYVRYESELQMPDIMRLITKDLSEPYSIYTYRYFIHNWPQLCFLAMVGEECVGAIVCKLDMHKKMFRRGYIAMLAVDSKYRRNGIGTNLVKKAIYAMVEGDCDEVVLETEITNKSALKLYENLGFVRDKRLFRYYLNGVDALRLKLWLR
inactive: ibrutinib 0.013 | [1] -0.017 | ralimetinib 0.057 | [2] -0.037 | [3] -0.018 | [4] 0.084 | [5] -0.024 | [6] -0.045 | [7] 0.004 | [8] 0.046

MYCBP (UniProt Q99417)
inactive: ibrutinib 0.188 | [1] -0.009 | ralimetinib 0.021 | [2] -0.04 | [3] 0.002 | [4] -0.007 | [5] -0.017 | [6] 0.032 | [7] -0.002 | [8] -0.009

NR2F2 (UniProt P24468)
inactive: ibrutinib 0.007 | [1] -0.09 | ralimetinib -0.006 | [2] -0.069 | [3] -0.067 | [4] 0.097 | [5] 0.032 | [6] -0.031 | [7] 0.065 | [8] -0.042

ORC5 (UniProt O43913)
inactive: ibrutinib 0.05 | [1] 0 | ralimetinib 0.047 | [2] -0.001 | [3] 0.022 | [4] -0.027 | [5] -0.008 | [6] 0.012 | [7] 0.053 | [8] -0.007

PARP14 (UniProt Q460N5)
inactive: ibrutinib 0.029 | [1] -0.051 | ralimetinib -0.03 | [2] 0.015 | [3] 0.074 | [4] 0.049 | [5] 0.011 | [6] -0.007 | [7] 0.002 | [8] -0.135

NUF2 (UniProt Q9BZD4)
inactive: ibrutinib -0.052 | [1] -0.051 | ralimetinib 0.03 | [2] 0.015 | [3] -0.001 | [4] 0.018 | [5] 0.027 | [6] -0.011 | [7] 0.044 | [8] 0.009

OSBPL3 isoform 2 (UniProt Q9H4L5)
inactive: ibrutinib 0.031 | [1] -0.007 | ralimetinib 0.019 | [2] 0.004 | [3] -0.033 | [4] 0.018 | [5] 0.02 | [6] 0.015 | [7] 0.057 | [8] -0.016

NEK7 (UniProt Q8TDX7)
inactive: ibrutinib 0.041 | [1] -0.041 | ralimetinib 0.063 | [2] -0.016 | [3] 0.034 | [4] -0.015 | [5] -0.048 | [6] -0.043 | [7] 0.053 | [8] 0.002

PAK4 (UniProt O96013)
UniProt O96013, sequence (O96013 whole entry, looked up): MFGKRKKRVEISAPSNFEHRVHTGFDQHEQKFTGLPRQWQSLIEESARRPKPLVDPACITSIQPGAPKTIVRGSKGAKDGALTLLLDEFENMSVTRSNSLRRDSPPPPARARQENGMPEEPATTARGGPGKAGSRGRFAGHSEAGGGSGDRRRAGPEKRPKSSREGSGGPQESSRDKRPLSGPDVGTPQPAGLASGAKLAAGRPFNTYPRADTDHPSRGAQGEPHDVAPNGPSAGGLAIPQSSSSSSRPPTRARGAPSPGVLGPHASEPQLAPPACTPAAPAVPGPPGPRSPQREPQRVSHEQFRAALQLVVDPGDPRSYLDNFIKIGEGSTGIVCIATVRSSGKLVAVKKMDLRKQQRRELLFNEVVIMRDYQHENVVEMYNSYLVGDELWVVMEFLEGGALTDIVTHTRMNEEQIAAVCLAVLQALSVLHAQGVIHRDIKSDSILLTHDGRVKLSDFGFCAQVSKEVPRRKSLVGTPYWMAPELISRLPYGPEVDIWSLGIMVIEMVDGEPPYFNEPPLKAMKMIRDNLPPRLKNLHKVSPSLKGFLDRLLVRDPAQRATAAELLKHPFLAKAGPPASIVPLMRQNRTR
inactive: ibrutinib 0.049 | [1] 0.372 | ralimetinib -0.016 | [2] -0.001 | [3] -0.102 | [4] 0.023 | [5] -0.087 | [6] -0.064 | [7] -0.012 | [8] 0.034

NCAPG2 (UniProt Q86XI2)
inactive: ibrutinib 0.012 | [1] -0.029 | ralimetinib 0.018 | [2] 0.006 | [3] -0.009 | [4] 0.015 | [5] 0.05 | [6] -0.017 | [7] 0.001 | [8] -0.002

PARG (UniProt Q86W56)
inactive: ibrutinib 0.013 | [1] 0.01 | ralimetinib 0.017 | [2] -0.011 | [3] -0.025 | [4] -0.017 | [5] -0.028 | [6] 0.021 | [7] 0.061 | [8] 0.005

NNT (UniProt Q13423)
inactive: ibrutinib 0.012 | [1] -0.016 | ralimetinib -0.095 | [2] -0.01 | [3] -0.05 | [4] -0.011 | [5] -0.019 | [6] -0.007 | [7] 0.01 | [8] -0.009

OSGEP (UniProt Q9NPF4)
UniProt Q9NPF4, sequence (Q9NPF4 whole entry, looked up): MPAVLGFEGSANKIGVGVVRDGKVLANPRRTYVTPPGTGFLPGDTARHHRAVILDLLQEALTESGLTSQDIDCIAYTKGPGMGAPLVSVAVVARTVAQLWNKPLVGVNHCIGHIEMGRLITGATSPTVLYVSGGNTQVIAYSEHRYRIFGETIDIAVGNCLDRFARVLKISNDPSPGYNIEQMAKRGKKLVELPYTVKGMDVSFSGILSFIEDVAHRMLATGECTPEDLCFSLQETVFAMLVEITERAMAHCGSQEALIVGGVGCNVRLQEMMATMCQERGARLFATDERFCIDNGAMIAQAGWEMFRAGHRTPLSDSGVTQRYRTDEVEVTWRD
inactive: ibrutinib -0.009 | [1] 0.02 | ralimetinib 0.022 | [2] -0.03 | [3] -0.003 | [4] 0 | [5] 0.001 | [6] 0.012 | [7] -0.057 | [8] -0.002

OSBP2 (UniProt Q969R2)
inactive: ibrutinib 0 | [1] 0.077 | ralimetinib 0.036 | [2] -0.103 | [3] -0.223 | [4] -0.006 | [5] 0.023 | [6] 0.051 | [7] -0.011 | [8] 0

NR3C1 isoform 3 (UniProt P04150)
inactive: ibrutinib -0.168 | [1] -0.019 | ralimetinib -0.076 | [2] 0.04 | [3] 0.008 | [4] -0.031 | [5] 0.104 | [6] 0.024 | [7] -0.033 | [8] 0.055

OGT (UniProt O15294)
UniProt O15294, sequence (O15294 whole entry, looked up): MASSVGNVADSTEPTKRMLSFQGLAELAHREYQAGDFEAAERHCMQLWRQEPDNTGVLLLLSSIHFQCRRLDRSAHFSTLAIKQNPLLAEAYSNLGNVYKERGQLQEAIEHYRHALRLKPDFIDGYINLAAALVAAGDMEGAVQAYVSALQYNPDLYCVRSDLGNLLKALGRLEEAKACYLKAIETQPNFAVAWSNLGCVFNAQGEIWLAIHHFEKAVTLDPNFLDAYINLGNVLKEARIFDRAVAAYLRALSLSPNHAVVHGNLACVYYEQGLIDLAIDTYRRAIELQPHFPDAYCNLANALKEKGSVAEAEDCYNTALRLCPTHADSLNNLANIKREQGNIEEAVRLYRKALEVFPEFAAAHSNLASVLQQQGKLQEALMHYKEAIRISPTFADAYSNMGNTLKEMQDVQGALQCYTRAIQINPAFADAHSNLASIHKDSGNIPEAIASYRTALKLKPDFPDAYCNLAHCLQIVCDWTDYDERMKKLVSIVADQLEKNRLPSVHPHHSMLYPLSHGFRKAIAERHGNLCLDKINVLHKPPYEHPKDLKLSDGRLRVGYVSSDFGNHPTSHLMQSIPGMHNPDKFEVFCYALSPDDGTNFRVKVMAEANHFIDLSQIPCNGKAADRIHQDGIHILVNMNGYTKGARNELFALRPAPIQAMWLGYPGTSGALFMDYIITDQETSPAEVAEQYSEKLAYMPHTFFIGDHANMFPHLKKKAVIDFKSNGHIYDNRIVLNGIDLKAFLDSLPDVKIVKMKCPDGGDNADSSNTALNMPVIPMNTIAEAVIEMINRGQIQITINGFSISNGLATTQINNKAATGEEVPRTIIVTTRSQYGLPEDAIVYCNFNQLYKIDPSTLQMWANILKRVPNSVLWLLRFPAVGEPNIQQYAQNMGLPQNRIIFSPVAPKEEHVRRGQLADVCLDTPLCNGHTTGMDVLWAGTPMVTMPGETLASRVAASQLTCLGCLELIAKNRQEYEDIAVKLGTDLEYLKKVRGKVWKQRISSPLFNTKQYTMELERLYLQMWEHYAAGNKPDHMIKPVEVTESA
inactive: ibrutinib -0.035 | [1] -0.024 | ralimetinib 0.021 | [2] 0.023 | [3] -0.007 | [4] -0.009 | [5] -0.026 | [6] -0.014 | [7] 0.032 | [8] -0.005

MVB12A (UniProt Q96EY5)
inactive: ibrutinib 0.049 | [1] 0.009 | ralimetinib -0.008 | [2] 0.001 | [3] -0.003 | [4] -0.015 | [5] 0.033 | [6] -0.015 | [7] 0.043 | [8] 0.02

NNMT (UniProt P40261)
inactive: ibrutinib -0.026 | [1] -0.037 | ralimetinib 0.011 | [2] -0.019 | [3] -0.05 | [4] -0.053 | [5] 0.026 | [6] 0.06 | [7] 0.016 | [8] -0.034

OGFR (UniProt Q9NZT2)
inactive: ibrutinib -0.012 | [1] 0.02 | ralimetinib 0.007 | [2] -0.011 | [3] -0.008 | [4] 0.001 | [5] -0.016 | [6] -0.027 | [7] -0.003 | [8] 0.002

MTHFD1, A0A384N5Y3
inactive: ibrutinib -0.014 | [1] -0.001 | ralimetinib 0.028 | [2] 0.028 | [3] 0.03 | [4] -0.033 | [5] -0.032 | [6] 0.003 | [7] 0.047 | [8] 0.014
